A short description of experiment [1]: circadian clock period modulators, cell-based, LOPAC library, luminescence reporter (AID 2774).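 Note: values are relative to mean of DMSO wells on each plate.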 To be noted: circadian reporter cells, at 7 µM, actives lie on both sides.
Experiment [2] concerns Hepatitis C virus NS3 helicase. Kind of experiment: HCV NS3 helicase inhibitors, primary screen, biochemical, fluorescence polarization, LOPAC1280 library (AID 687035; in the data active = inhibition above about 37%). To be noted: Purified HCV NS3 helicase, Cy5-dT15 ssDNA binding fluorescence polarization; stronger effect = higher value; concentration not given here.
A short description of experiment [3]: Cy5 fluorescence quenching or enhancement artefacts, artefact control for HCV NS3 helicase inhibitor project, biochemical, LOPAC1280 (AID 687037). The following applies: Cy5-DNA-NS3h complex fluorescence interference counterscreen.
A short description of experiment [4]: sensitizers of A549 cells to miR-34 induction, primary screen, imaging, A549 dox-inducible miR-34, nuclei and caspase counts (AID 1347080;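 active = compounds whose cell count with miR-34 switched on is under 0.7 times the count with it off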). To be noted: A549 miR-34 inducible, Hoechst nuclei count, 48 h.
Experiment [5] is described as follows: phospholipid biosynthesis inhibitors in animal cells, primary screen, cell-based, LOPAC library, screen 4 (AID 1347384). To be noted: phospholipid biosynthesis inhibition screen, at 10 µM.
Experiment [6] in a line: viability rescue of complex I mutant cybrids, primary screen, cell-based, galactose medium, ATP luminescence (AID 1645843;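 active = z-score of at least 1.8 in each of two replicates, scored against plate mean and spread of sample wells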;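 note: positive z means more ATP and so rescue of galactose-driven cybrid death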). To be noted: complex I mutant cybrid cells, 72 h, stronger effect = higher value.
The mark [7] stands for this setting: stronger effect = lower value, cell number ratio, induced over uninduced.
[8] abbreviates: measured here: relative caspase fold change +Dox/-Dox.
The mark [9] stands for this setting: measured here: total cells with miR-34 induction, stronger effect = lower value.
The mark [10] stands for this setting: measured here: total cells without miR-34 induction.

Each structure is given as a SMILES string. Activity calls are given as the source filed them. Unless noted, the rule behind the calls is not given here.

As for `COc1cc(C(O)CO)ccc1OS(=O)(=O)O` (stereo not given), the period change in experiment [1] is -0.25 h (inactive). Besides, in experiment [2], the inhibition is -2% (inactive). Besides, in experiment [3], the fluorescence ratio (interference) is 1 (inactive). Also, the fold change in experiment [4] (setting [7]) was 1.02 (inactive); in experiment [4] (setting [8]) it was 1.08. The values for the cell count in experiment [4] (setting [9]) and in experiment [4] (setting [10]) were 10400 and 10200, respectively. Moreover, the compound was classed as inactive in experiment [5]. Further, the z-score in experiment [6] is 0.025 (inactive).

Regarding `Cc1nc(N=Nc2ccc(C(=O)O)cc2)c(COP(=O)(O)O)c(C=O)c1O`, the period change in experiment [1] is -0.16 h (inactive). Also, in experiment [2], the inhibition is 43% (active). In addition, the fluorescence ratio (interference) in experiment [3] was 1 (inactive). Also, the fold change in experiment [4] (setting [7]) was 1.04 (inactive); in experiment [4] (setting [8]), 0.656. For the same compound, the cell count in experiment [4] (setting [9]) is 10100; in experiment [4] (setting [10]) it was 9680. Further, in experiment [5], the compound was classed as inactive. In experiment [6], the z-score was 0.49 (inactive).

As to `C#CC(N)CCC(=O)O` (stereo not given), in experiment [1], the period change was 0 h (inactive). Further, the inhibition in experiment [2] was -1% (inactive). The fluorescence ratio (interference) in experiment [3] was 1 (inactive). The fold change is 1.04 (inactive) in experiment [4] (setting [7]) and 2.03 in experiment [4] (setting [8]). Moreover, the figures for the cell count in experiment [4] (setting [9]) and in experiment [4] (setting [10]) were 10600 and 10100, respectively. Besides, the call in experiment [5] was inactive. Also, the z-score in experiment [6] is -0.17 (inactive).

Turning to `O=C(O)C1CN(CCCP(=O)(O)O)CCN1` (stereo not given), in experiment [1], the period change is 0.255 h (inactive). The inhibition in experiment [2] was 1% (inactive). Besides, the fluorescence ratio (interference) in experiment [3] is 1 (inactive). In addition, the fold change is 0.99 (inactive) in experiment [4] (setting [7]) and 1.52 in experiment [4] (setting [8]). For the same compound, the cell count in experiment [4] (setting [9]) is 10000; in experiment [4] (setting [10]) it was 10100. Further, in experiment [5], the outcome was inactive. Besides, in experiment [6], the z-score was 0.45 (inactive).

As to `Cn1c(=O)c2c(nc(/C=C/c3cccc(Cl)c3)n2C)n(C)c1=O`, the period change in experiment [1] was 0.15 h (inactive). Besides, in experiment [2], the inhibition is -2% (inactive). Besides, in experiment [3], the fluorescence ratio (interference) is 1 (inactive). Besides, the fold change in experiment [4] (setting [7]) is 1.03 (inactive); in experiment [4] (setting [8]) it was 1.2. For the same compound, the cell count in experiment [4] (setting [9]) was determined as 9630; in experiment [4] (setting [10]), 9370. For the same compound, the result in experiment [5] was inactive. The z-score in experiment [6] is 1.26 (inactive).

For the compound `Cc1nc(N=Nc2ccc(S(=O)(=O)O)cc2S(=O)(=O)O)c(COP(=O)(O)O)c(C=O)c1O`, in experiment [1], the period change is 0.055 h (inactive). For the same compound, the inhibition in experiment [2] is 0% (inactive). The fluorescence ratio (interference) in experiment [3] is 1 (inactive). Further, the fold change was 0.994 (inactive) in experiment [4] (setting [7]) and 1.49 in experiment [4] (setting [8]). The cell count in experiment [4] (setting [9]) was found to be 9390; in experiment [4] (setting [10]), 9440. In addition, in experiment [5], the compound was classed as inactive. The z-score in experiment [6] is 0.795 (inactive).

On to `O=C(O)CCC(C(=O)O)N1C(=O)c2ccccc2C1=O` (stereo not given), for which the period change in experiment [1] was -0.075 h (inactive). In addition, the inhibition in experiment [2] is -4% (inactive). Moreover, the fluorescence ratio (interference) in experiment [3] was 1 (inactive). For the same compound, the fold change is 1.05 (inactive) in experiment [4] (setting [7]) and 0.915 in experiment [4] (setting [8]). Moreover, the cell count in experiment [4] (setting [9]) was determined as 10300; in experiment [4] (setting [10]), 9760. The call in experiment [5] was inactive. The z-score in experiment [6] is 0.255 (inactive).

Turning to `CCCn1c(=O)c2c(ncn2C)n(CCC)c1=O`, the period change in experiment [1] is -0.02 h (inactive). Moreover, in experiment [2], the inhibition is -3% (inactive). In addition, the fluorescence ratio (interference) in experiment [3] is 1.1 (inactive). Further, the fold change was 1 (inactive) in experiment [4] (setting [7]) and 1.17 in experiment [4] (setting [8]). Further, the values for the cell count in experiment [4] (setting [9]) and in experiment [4] (setting [10]) were 10000 and 9990, respectively. Also, the compound was called inactive in experiment [5]. The z-score in experiment [6] is 0.46 (inactive).

For `COc1cccc(C(=O)NCCN2CCN(c3ccc(Cl)cc3)CC2)c1`, the period change in experiment [1] was -0.035 h (inactive). For the same compound, the inhibition in experiment [2] is 0% (inactive). In addition, in experiment [3], the fluorescence ratio (interference) is 1 (inactive). The fold change in experiment [4] (setting [7]) is 1.02 (inactive); in experiment [4] (setting [8]), 1.92. Further, the cell count worked out at 9900 in experiment [4] (setting [9]) and 9720 in experiment [4] (setting [10]). Moreover, in experiment [5], the outcome was inactive. Besides, in experiment [6], the z-score was -0.845 (inactive).

In the case of `C=C/C(C)=C/[C@@]1(C)SC(=O)C(C)=C1O`, in experiment [1], the period change was -0.02 h (inactive). Also, the inhibition in experiment [2] is -4% (inactive). Further, in experiment [3], the fluorescence ratio (interference) was 1 (inactive). Besides, the fold change in experiment [4] (setting [7]) is 1.05 (inactive); in experiment [4] (setting [8]) it was 1.19. Besides, the cell count in experiment [4] (setting [9]) amounted to 10800; in experiment [4] (setting [10]), 10300. The compound was classed as inactive in experiment [5]. The z-score in experiment [6] is 0.66 (inactive).

These data come from PubChem BioAssay.
